NPSR antag: qHTS Assay for Antagonists of the Neuropeptide S Receptor: cAMP Signal Transduction. CHO-NPSR cells, cAMP TR-FRET, antagonist mode. Potency, µM (highest dose often 38.3 µM), inactives show at the highest dose activity change, negative = inhibition, hits mostly inhibitors. actives 1% (n = 220,000). AID 1461, 2008; further: potency means the concentration at half of the fitted maximal effect; nearly all actives have a fitted effect of over 50% in size
Target sequence (Q6W5P4 whole entry, looked up): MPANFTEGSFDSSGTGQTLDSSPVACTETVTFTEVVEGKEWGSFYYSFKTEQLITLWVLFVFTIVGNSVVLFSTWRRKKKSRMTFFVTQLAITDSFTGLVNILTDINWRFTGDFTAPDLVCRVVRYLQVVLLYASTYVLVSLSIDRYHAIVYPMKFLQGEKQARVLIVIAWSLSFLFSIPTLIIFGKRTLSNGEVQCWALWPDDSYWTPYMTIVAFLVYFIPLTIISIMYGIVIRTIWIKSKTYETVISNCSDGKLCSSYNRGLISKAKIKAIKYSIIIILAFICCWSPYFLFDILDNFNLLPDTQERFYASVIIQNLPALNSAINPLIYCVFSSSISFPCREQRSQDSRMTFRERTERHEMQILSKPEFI
Tau fibril FP: qHTS for Inhibitors of Tau Fibril Formation, Fluorescence Polarization; Microtubule-associated protein tau (Homo sapiens), P10636; K18 P301L tau heparin fibrillization, Alexa594 FP, 6 h; Potency, µM (titrated, usually from 57.7 µM), for inactives: at the top dose activity, negative = inhibition, actives largely listed as inhibitors; actives 0.39% (n = 280,000); AID 1468, 2008; further: potency means the concentration at half of the fitted maximal effect; nearly all actives have a fitted effect of over 55% in size
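Recombinant K18 P301L […], labeled with Alexa 594 at 0.24 uM over 15 uM unlabeled; heparin inducer 20 uM final; 37 C, 6 hr; FP endpoint.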
JMJD2E inh: qHTS Assay for Inhibitors of Human Jumonji Domain Containing 2E (JMJD2E); JMJD2E catalytic domain, FDH-coupled NADH fluorescence (FDH is formaldehyde dehydrogenase); Potency, µM (series often up to 57.1 µM), without a hit: top-dose activity change, negative = inhibition, most hits filed as inhibitors; AID 2147, 2009; Lysine-specific demethylase 4E (Homo sapiens), B2RXH2; actives 1.6% (n = 230,000); active means well fitted inhibition curve with a large enough effect, not every such curve was filed as active; inconclusive means small, poorly fitted or top-dose-only effect, or another doubt; inactive means no such curve, though single readings can be large or run the other way;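 further: potency means the concentration at half of the fitted maximal effect; 0% = wells with enzyme and -100% = buffer wells without enzyme; nearly all actives have a fitted effect of over 50% in size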
Target sequence (B2RXH2 1-337 limits assumed): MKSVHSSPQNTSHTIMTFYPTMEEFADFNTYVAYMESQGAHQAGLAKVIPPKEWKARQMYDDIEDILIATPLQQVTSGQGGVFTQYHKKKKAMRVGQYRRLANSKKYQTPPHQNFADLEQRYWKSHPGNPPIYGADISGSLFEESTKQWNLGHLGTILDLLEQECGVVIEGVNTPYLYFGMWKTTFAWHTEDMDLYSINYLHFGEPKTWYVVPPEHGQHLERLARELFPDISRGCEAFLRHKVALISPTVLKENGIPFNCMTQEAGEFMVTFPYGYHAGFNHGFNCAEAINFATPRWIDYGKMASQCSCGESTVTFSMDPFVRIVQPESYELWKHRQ
Tau fluor cs: Counterscreen qHTS for Inhibitors of Tau Fibril Formation, Fluorescence Polarization; tau K18 P301L Alexa594 fluorescence, heparin fibrillization; actives 0.93% (n = 280,000); AID 1463, 2008; Potency, µM (doses to about 57.7 µM), for the others: at the highest dose activity change, negative = decrease; further: potency means the concentration at half of the fitted maximal effect; nearly all actives have a fitted effect of over 55% in size
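Human tau K18 P301L (15 uM unlabeled, 0.24 uM Alexa 594-labeled) in 100 mM sodium acetate pH 7 with 20 uM heparin, 6 hr at 37 C. ThT 30 uM added, 1 hr ambient; Alexa 594 FP and total fluorescence read at 555/632 nm.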
PNC inhibitor: High Content Assay for Compounds that inhibit the Assembly of the Perinucleolar Compartment; PC3M PTB-GFP, PNC prevalence imaging, 16 h; stronger effect = lower value; activity change (PNC), negative = inhibition, % at 10 µM; actives 3.1% (n = 140,000);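 active means readout at or below -70, meaning at least 70% loss of cells showing the perinucleolar compartment, a nuclear body marking cancer cells; inconclusive means readout between -30 and a set limit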;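 further: plate controls were DMSO wells for no effect and camptothecin positive control wells for full effect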
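PC3M cells stably expressing PTB-GFP, 750–1000 cells/well, treated 16 h at 37 °C with compound (23 nl of library stock), in duplicate. After paraformaldehyde fixation and Hoechst stain, imaged at 20x; PNC prevalence scored by image analysis.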
Tau ThT inhib: qHTS for Inhibitors of Tau Fibril Formation, Thioflavin T Binding; Microtubule-associated protein tau (Homo sapiens), P10636; recombinant tau K18 P301L (four-repeat tau fragment), heparin-induced fibrillization, ThT fluorescence; Potency, µM (doses to about 57.4 µM), for the others: at the top dose activity, negative = inhibition, usual class: inhibitors; actives 2.1% (n = 270,000); AID 1460, 2008; further: potency means the concentration at half of the fitted maximal effect; nearly all actives have a fitted effect of over 55% in size
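Tau K18 P301L fragment (15 uM unlabeled plus 0.24 uM Alexa 594-labeled) in 100 mM sodium acetate pH 7 with compound, fibrillization induced by 20 uM heparin for 6 hr at 37 C. Thioflavin T (30 uM) added, fluorescence read after 1 hr (ex 450, em 510 nm).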
An asterisk follows results filed as active; u = inconclusive; x = no result shown; [ ] = dose if it differs, or a comment. Rows were chosen to be rich in hits. Some 5.1% of all compounds tested hit in one or more screens of this group. Unless noted, the call rests on the fitted dose curve; in most records, active means well fitted curve in the direction sought with a large enough effect; inconclusive means small, poorly fitted or top-dose-only effect, or another doubt; inactive means no such curve, though single readings can be large; an effect the other way counts as inactive or inconclusive. Unless noted, on the % scale 0 is the no-effect control and ±100 the full control effect.

SMILES	NPSR antag	Tau fibril FP	JMJD2E inh	Tau fluor cs	PNC inhibitor	Tau ThT inhib
CCOc1ccc(-c2cc(-c3nc(-c4ccc(OC)c(OC)c4)no3)[nH]n2)cc1	x	0%	x	-26%	x	u
COc1ccc(C2C(Oc3ccccc3)C(=O)N2c2cc(C)ccc2C)cc1OC (stereo unspecified)	u	-4%	-1%	-13%	-89*	-7%
CCc1ccccc1NC(=O)Cn1c(=O)c2cccn2c2ccc(F)cc21	x	-10%	x	3%	x	3%
COCCCNC(=S)N/N=C/c1ccc(O)cc1O	-2%	7%	18µM*	-4%	x	-8%
Cc1ccc(NC(=O)Cn2c(=O)n(Cc3ccccc3)c(=O)c3sc4ccccc4c32)cc1	x	-18%	x	-15%	x	1%
COc1ccc(CC(=O)Nc2ccc(S(=O)(=O)Nc3cc(C)on3)cc2)cc1OC	-10%[46.1 µM]	-14%	8%	-13%	12	-17%
N#CC12COC3(CCCCC3C1(C#N)C#N)OC2=N (stereo unspecified)	-14%	u	u	-22%	x	14µM*
CCN1C/C(=C/c2cccc([N+](=O)[O-])c2)C(=O)/C(=C/c2cccc([N+](=O)[O-])c2)C1	2.5µM*	u	-4%	-19%	-123*	u
COc1ccc(CCNC(=O)C2CCN(S(=O)(=O)c3cc(OC)ccc3OC)CC2)cc1	-15%[46.1 µM]	-3%	-1%	1%	-83*	-2%
O=C(NCCN1CCCC1)c1ccccc1Cl	-11%	-2%	0%	-10%	x	-8%
CC(=O)C1=C(O)C(=O)N(CCCN2CCOCC2)C1c1ccccc1[N+](=O)[O-] (stereo unspecified)	2%	u	u	u	x	25µM*
COCCn1c(SCC(=O)Nc2ccc(C)cc2C)nc2c(oc3ccccc32)c1=O	1%	-4%	1%	-3%	-107*	-4%
O=C(NCc1ccc(Cl)cc1)c1cnc2sc(N3CCCCCC3)nn2c1=O	x	0%	x	-2%	x	-1%
CCc1ccccc1NC(=O)c1ncoc1-c1ccco1	x	4%	x	-9%	x	-11%
C(=C\c1nnc2c3ccccc3ncn12)/c1ccccc1	-12%	u	-5%	u	-97*	11%
Cc1cc(C)c2c(=O)cc(C(=O)NCCc3ccc(S(N)(=O)=O)cc3)oc2c1	x	-4%	x	-10%	x	-2%
CN1C(=O)C2CCCCN2c2ccc(C(=O)NCc3ccccc3Br)cc21 (stereo unspecified)	x	13%	x	-18%	x	-9%
CCN1CCC(N(Cc2cccc(OC)c2)C(=O)Nc2cccc(C(F)(F)F)c2)CC1	x	7%	x	-1%	x	2%
Cc1ccnc(NC(c2ccccc2F)c2ccc3cccnc3c2O)c1 (stereo unspecified)	x	5%	x	-24%	x	u
O=C(Nc1ccc(NC(=O)C2CC2)cn1)c1ccccc1Cl	-7%[46.1 µM]	-6%	-5%	-9%	-112*	-6%
COc1c(O)cc(O)cc1O	x	-10%	-18%	-19%	x	-12%
CCOc1cc(OCC)cc(C(=O)Nc2cccnc2)c1	-20%[46.1 µM]	-2%	1%	-8%	-91*	-2%
CCc1ccc(OCC(=O)Nc2cc(-c3ccc(C)cc3)no2)cc1	x	-7%	x	-2%	x	u
COc1ccc(NC(=O)c2cc3c(Cl)nc4ccccc4c3s2)cc1OC	-8%	7%	14%	4.5µM*[quencher]	-88*	u
CCCCNC(=O)c1ccc2c(c1)ncn2-c1cc(OC)ccc1OC	x	4%	x	-4%	x	0%
SMILES	NPSR antag	Tau fibril FP	JMJD2E inh	Tau fluor cs	PNC inhibitor	Tau ThT inhib
COc1ccc(-c2cn(-c3ccc(OC)cc3)c3[n+]2-c2ccccc2CC3)cc1	-2%	-8%	u	-4%	-96*	-1%
CCOc1cc(C(=O)Nc2ccc3c(c2)OCO3)ccc1OCCOc1ccccc1Cl	-2%[46.1 µM]	-6%	3%	-15%	-87*	-5%
CCC(C(=O)NC(C)CCc1ccco1)n1nc(C)n2c(cc3occc32)c1=O (stereo unspecified)	-7%[46.1 µM]	-9%	-3%	-7%	-100*	-10%
CCN1CCCC1Cn1c(-c2ccccc2)nc2c(NCCOC)nc(C)nc21 (stereo unspecified)	x	1%	u	4%	x	9%
C[C@@H]1O[C@@H](Oc2c(-c3cc(O)c(O)c(O)c3)oc3cc(O)cc(O)c3c2=O)[C@H](O)[C@H](O)[C@H]1O	-19%	u	2.2µM*	u	52	u
COC(=O)c1sccc1S(=O)(=O)N1CCN(c2ccccc2)CC1	x	-6%	x	-15%	x	-9%
CCOc1ccc(N=C2NC(=O)S/C2=C\c2ccc(N(C)C)cc2)cc1	-24%[46.1 µM]	8%	-5%	u	-12	1.1µM*
Cc1c(CCOC(=O)CC23CC4CC(CC(C4)C2)C3)sc[n+]1CC(=O)c1ccc(Br)cc1	10µM*	-1%	3%	-28%	23	u
CC(C)c1cc[n+](-c2nc([O-])sc2C=O)cc1	-12%[46.1 µM]	-25%	u	-25%	8	35µM*
CSc1ccc(C2CC(=O)Oc3c2c(=O)n(C)c2ccccc32)cc1 (stereo unspecified)	x	-4%	x	-15%	x	-12%
CC1(C)CC(=O)C(C(c2ccco2)C2C(=O)CC(C)(C)CC2=O)C(=O)C1	-9%[46.1 µM]	u	-21%	-24%	-19	28µM*
CC(=O)Nc1ccc(OS(=O)(=O)c2ccc(C(C)(C)C)cc2)cc1	1%	u	18%	u	x	-8%
Cc1cnc(C(=O)Nc2ccc(N3CCCCC3)cc2)cn1	-6%	0%	12%	-16%	x	u
Cc1oc2ccc(O)c(CN(C)Cc3ccccc3)c2c1C(=O)Nc1ccccc1	x	6%	x	u	x	-14%
CC(C)OC(=O)COc1ccc(-c2ccccc2)cc1	-14%[46.1 µM]	6%	-4%	-17%	12	u
COc1ccc(-c2c(-c3ccc(O)cc3O)n[nH]c2C(F)(F)F)cc1	55%	5%	-15%	11µM*[quencher]	x	-17%
O=S(=O)(Nc1cc(Sc2cccc3cccnc23)c(O)c2ccccc12)c1ccc(F)cc1	-7%	28µM*	28µM*	14µM*[quencher]	-118*	13µM*
COc1ccc(C2=CC3=C(Br)C(=O)C(C)(OC(=O)C4CCCC4)C(=O)C3=CO2)cc1 (stereo unspecified)	1%	u	-5%	-15%	x	u
Cc1ccc(N2CN(Cc3ccco3)CNC2=S)cc1	6%	-10%	5%	-6%	x	-7%
